# PubChem BioAssay (NCATS)
# Results filed as inconclusive are left out. A call without a number means that no potency is given here. Active and inactive are the calls of the source. Unless noted, calls come from the whole dose curve.
# How the values were obtained:
# [1] = Confirmatory qHTS to identify inhibitors of SARS-CoV-2 cell entry (AID 1645844); conditions: SARS-CoV-2 pseudotyped particle cell entry, luciferase; series mostly up to 57.2 µM; note: potency is the fitted concentration of half-maximal effect; nearly all actives have a fitted effect of over 45% in size
# Procedure, shortened: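 HEK293-ACE2 cells were pretreated 1 h with compound, then infected with MLV-based pseudoparticles bearing C-terminally truncated Wuhan-Hu-1 spike for 48 h at 37C; luciferase luminescence normalized to spike PP and bald PP wells.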
# [2] = biological target: Cytochrome P450 2D6 (Homo sapiens) (UniProt P10635); test: Cytochrome P450 family 2 subfamily D member 6 (CYP2D6) small molecule antagonists: luciferase biochemical (cell-free) qHTS assay (AID 1645840; active = well fitted curve in the direction sought with a large enough effect in the repeat runs; an effect the other way counts as inactive or inconclusive; note: nearly all actives have a fitted effect of over 55% in size); conditions: P450-Glo CYP2D6 enzyme, luciferin luminescence, 1 h; series mostly up to 57.4 µM
# Cytochrome P450 2D6 (Homo sapiens), sequence (P10635 whole entry, looked up): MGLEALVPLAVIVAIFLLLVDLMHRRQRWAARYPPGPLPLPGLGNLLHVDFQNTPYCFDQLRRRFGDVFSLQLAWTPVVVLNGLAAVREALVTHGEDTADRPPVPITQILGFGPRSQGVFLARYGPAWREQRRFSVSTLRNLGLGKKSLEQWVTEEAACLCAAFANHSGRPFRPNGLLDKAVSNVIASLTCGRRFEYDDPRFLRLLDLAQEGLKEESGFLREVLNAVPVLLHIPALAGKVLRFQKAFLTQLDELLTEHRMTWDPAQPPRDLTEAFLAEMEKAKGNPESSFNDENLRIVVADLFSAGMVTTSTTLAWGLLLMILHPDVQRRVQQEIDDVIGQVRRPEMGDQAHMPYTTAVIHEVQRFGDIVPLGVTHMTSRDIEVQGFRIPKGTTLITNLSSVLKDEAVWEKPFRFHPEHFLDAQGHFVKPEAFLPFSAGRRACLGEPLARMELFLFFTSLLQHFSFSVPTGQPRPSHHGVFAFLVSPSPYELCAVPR
# Procedure, shortened: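 P450-Glo luminescent screen: recombinant CYP2D6 enzyme–proluciferin substrate mix preincubated with compound 10 min at room temperature, then NADPH regeneration added for 1 h at room temperature. Detection reagent added for 20 min; luciferin light read as relative luminescence units.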
# [3] = biological target: Cytochrome P450 2C9 (Homo sapiens) (UniProt P11712); test: Cytochrome P450 family 2 subfamily C member 9 (CYP2C9) small molecule antagonists: luciferase biochemical (cell-free) qHTS assay (AID 1645842; active = well fitted curve in the direction sought with a large enough effect in the repeat runs; an effect the other way counts as inactive or inconclusive; note: nearly all actives have a fitted effect of over 55% in size; note: potency is the fitted concentration of half-maximal effect); conditions: P450-Glo CYP2C9 enzyme assay, luciferin luminescence; series mostly up to 57.4 µM
# Cytochrome P450 2C9 (Homo sapiens), sequence (P11712 whole entry, looked up): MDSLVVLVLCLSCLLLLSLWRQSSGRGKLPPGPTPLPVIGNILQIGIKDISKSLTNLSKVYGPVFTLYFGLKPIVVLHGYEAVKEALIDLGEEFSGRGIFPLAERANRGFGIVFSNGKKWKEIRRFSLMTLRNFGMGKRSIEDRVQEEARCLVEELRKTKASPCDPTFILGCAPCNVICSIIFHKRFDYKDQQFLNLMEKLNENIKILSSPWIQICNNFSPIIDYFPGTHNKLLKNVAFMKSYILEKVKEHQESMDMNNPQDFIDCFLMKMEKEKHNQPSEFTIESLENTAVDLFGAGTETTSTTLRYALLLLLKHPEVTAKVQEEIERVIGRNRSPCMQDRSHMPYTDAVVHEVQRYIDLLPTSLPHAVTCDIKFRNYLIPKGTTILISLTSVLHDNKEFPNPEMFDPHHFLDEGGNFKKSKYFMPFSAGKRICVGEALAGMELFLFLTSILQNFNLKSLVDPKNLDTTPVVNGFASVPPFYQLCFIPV
# Procedure, shortened: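 Luminescence, after 20 min with luciferin detection reagent, reflected CYP2C9 turnover during a 1 h NADPH-driven reaction at 37C. Enzyme-substrate mix contained 0.4% bovine serum albumin and was preincubated with compound 10 min at room temperature.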
# [4] = Counterscreen qHTS for small molecule stabilizers of the endoplasmic reticulum resident proteome: GLuc-NoTag assay (AID 1508627; active = well fitted curve in the direction sought with a large enough effect; an effect the other way counts as inactive or inconclusive;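 note: SH-SY5Y cells given compound then 100 nM thapsigargin to empty ER calcium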); conditions: Gaussia luciferase NoTag secretion counterscreen, luminescence, thapsigargin 100 nM for final 4 h; series mostly up to 76.4 µM
# Procedure, shortened: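 SH-SY5Y cells stably expressing constitutively secreted GLuc without SERCaMP tag, exposed to compound for 19 hr, then to 100 nM thapsigargin for 4 hr at 37C. Medium luciferase was read by coelenterazine luminescence without lysis.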
# [5] = A High-Content qHTS Against Drug Library for the Identification of Small Molecules that Inhibit DYT1 Early Onset Primary Dystonia-Associated Cell Pathology (AID 1645839); conditions: HEK293 Flp-In EGFP-delE TorsinA, punctate imaging, 48 h; series mostly up to 91.7 µM
# Procedure, shortened: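 Flp-In T-REx 293 cells with tetracycline-inducible EGFP-delE hTOR1A (WT EGFP-hTOR1A as reference), 800 cells/well; compound added with tetracycline, 48 h at 37 C. Fixed, permeabilized cells imaged; %pathology (punctate TorsinA) primary, cell count counterscreen.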
# [6] = biological target: Calcium and integrin-binding protein 1 (Homo sapiens) (UniProt Q99828); test: Primary qHTS for Identification of Calcium Integrin Binding Protein 1 (CIB1) Competitor (AID 1508620; active = well fitted curve in the direction sought with a large enough effect; an effect the other way counts as inactive or inconclusive;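 note: GST tagged CIB1 binding a fluorescein labelled alphaIIb integrin peptide tracer; top concentration of the series differs between compounds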); conditions: CIB1-GST / FITC-alphaIIb peptide fluorescence polarization; series mostly up to 57.7 µM
# Calcium and integrin-binding protein 1 (Homo sapiens), sequence (Q99828 whole entry, looked up): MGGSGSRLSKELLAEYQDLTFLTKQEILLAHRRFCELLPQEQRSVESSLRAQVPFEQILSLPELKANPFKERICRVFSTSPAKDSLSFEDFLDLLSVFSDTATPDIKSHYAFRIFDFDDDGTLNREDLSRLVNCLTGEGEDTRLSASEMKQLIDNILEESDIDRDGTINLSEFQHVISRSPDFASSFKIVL
# Procedure, shortened: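 Fluorescence polarization competition: GST-tagged CIB1 (1 uM final) preincubated with compound 15 min at room temperature, then FITC-labelled alphaIIb peptide (100 nM final) added. After 15 min at room temperature, polarization read at Ex 480/Em 540.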
# [7] = Cell Viability qHTS for small molecule stabilizers of the endoplasmic reticulum resident proteome (AID 1508629; active = well fitted curve in the direction sought with a large enough effect; an effect the other way counts as inactive or inconclusive;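 note: human SH-SY5Y neuroblastoma cells carrying the GLuc-SERCaMP reporter; compound exposure about 46 h in total before the viability read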); conditions: cell viability counter-screen, 100 nM thapsigargin for final 4 h
# [8] = Primary qHTS for small molecule stabilizers of the endoplasmic reticulum resident proteome: Secreted ER Calcium Modulated Protein (SERCaMP) assay (AID 1508630; active = well fitted curve in the direction sought with a large enough effect; an effect the other way counts as inactive or inconclusive); conditions: SH-SY5Y GLuc-SERCaMP (Gaussia luciferase released on ER calcium loss) secretion, thapsigargin, luminescence; series mostly up to 38.4 µM
# Procedure, shortened: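 GLuc-SERCaMP-expressing SH-SY5Y cells, pretreated 16 h with compound, are challenged with thapsigargin to empty ER calcium stores; after 4 h, coelenterazine is added directly to the medium and luminescence is imaged.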
smiles,measurement,setting,value
CC(=O)c1c(C)c2cnc(Nc3ccc(N4CCNCC4)cn3)nc2n(C2CCCC2)c1=O,Potency,[1],17100 nM (active)
Cc1n[nH]c(C)c1Cc1sc2c(c1C(=O)N1C[C@H](O)CO1)c(=O)n(C)c(=O)n2CC(C)C,Potency,[1],393 nM (active)
COc1cc2nccc(Oc3ccc(NC(=O)C4(C(=O)Nc5ccc(F)cc5)CC4)cc3)c2cc1OC,Potency,[1],2150 nM (active)
O=C(O)c1ccccn1,Potency,[2],inactive
same,Potency,[3],inactive
Oc1ccc2c3c1O[C@H]1[C@@H](O)C=C[C@H]4[C@@H](C2)NCC[C@@]341,Potency,[4],inactive
same,Potency,[5],inactive
same,Potency,[3],inactive
COc1ccc(C(c2ccc(OC)cc2)C(Cl)(Cl)Cl)cc1,outcome,[6],inactive
same,Potency,[2],inactive
same,Potency,[3],1490 nM (active)
Clc1ccc(C(c2ccc(Cl)cc2)n2cc[n+](CC(OCc3ccc(Cl)cc3Cl)c3ccc(Cl)cc3Cl)c2)cc1 (centres undefined),Potency,[4],inactive
same,max response,[7],-14.7% (inactive)
COc1cc([C@@H]2c3cc4c(cc3[C@@H](O)C3COC(=O)C32)OCO4)cc(OC)c1O (some centres undefined),outcome,[6],inactive
same,Potency,[1],1710 nM (active)
CC(C)Oc1cccc(NC(=O)c2ccccc2C(F)(F)F)c1,Potency,[8],inactive
same,Potency,[3],5970 nM (active)
O=C(O)c1ccc2c(c1)nc(Nc1cccc(Cl)c1)c1ccncc12,Potency,[1],2150 nM (active)
CCCS(=O)(=O)Nc1ccc(F)c(C(=O)c2c[nH]c3ncc(-c4ccc(Cl)cc4)cc23)c1F,Potency,[1],68.1 nM (active)
